{"source": "PubChem BioAssay", "key": {"[1]": {"test": "inhibitors of TNFa-induced NFkB p65 translocation, primary screen, imaging, HUVEC, MLSMR starter and 10KST1 sets (AID 438;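 active = inhibition above 20% together with a positive visual image hit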;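 note: compound added about 3h40 before a 20 min TNFalpha stimulation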;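 for inhibition: signal is the nuclear over cytoplasmic p65 intensity ratio per well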)", "details": "HUVEC TNFa-induced p65 nuclear translocation; cell count: measured here: nuclei count (cytotoxicity indicator), at 2.08 µM; inhibition: at 2 µM, stronger effect = higher value, 0% TNFa-plus-vehicle, 100% no-TNFa wells"}, "[2]": {"test": "inhibitors of mutant huntingtin aggregation, primary screen, imaging, exon1htt(103Q)mCFP cells, high-content imaging (AID 483;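 active = visual image review flags a hit and inhibition of aggregation exceeds 20%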;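 note: compound exposure lasted 3 days before fixation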;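 for nuclei count: percent of the per-plate median nuclei count of sample wells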)", "details": "exon1htt(103Q)mCFP cell line, aggregate imaging, at 2 µM; inhibition of aggregation: stronger effect = higher value; nuclei count: measured here: cell count, toxicity"}, "[3]": {"test": "inhibitors of E-selectin induction by TNFa, primary screen, imaging, HUVEC, immunofluorescence, MLSMR starter and 10KST1 sets (AID 487;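 active = visually confirmed hit in the image check and inhibition above 20%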;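 for inhibition: signal is fraction of cell area covered by stained E-selectin grains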;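 for nuclei count: 100% = median nuclei count of all wells on the same plate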)", "details": "HUVEC TNFalpha-induced E-selectin immunofluorescence imaging, at 2 µM; inhibition: stronger effect = higher value; nuclei count: measured here: cell number, toxicity"}, "[4]": {"biological_target": "Voltage-gated potassium channel subunit beta-2 (Rattus norvegicus) (UniProt P62483)", "sequence (P62483 whole entry, looked up)": "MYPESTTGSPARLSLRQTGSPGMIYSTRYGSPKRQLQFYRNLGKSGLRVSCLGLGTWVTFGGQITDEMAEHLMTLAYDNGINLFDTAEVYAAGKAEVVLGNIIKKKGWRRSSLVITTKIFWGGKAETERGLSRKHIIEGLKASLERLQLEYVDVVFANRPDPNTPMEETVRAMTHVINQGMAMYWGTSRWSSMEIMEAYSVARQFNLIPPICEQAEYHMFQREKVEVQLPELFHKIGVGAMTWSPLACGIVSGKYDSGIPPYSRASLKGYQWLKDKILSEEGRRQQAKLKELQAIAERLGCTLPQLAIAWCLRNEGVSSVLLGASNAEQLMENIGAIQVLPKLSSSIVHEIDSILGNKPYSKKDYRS", "test": "KvBeta enzyme negative modulators, primary screen, biochemical, NADPH fluorescence (AID 622;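 active = fluorescence slope higher than the sample average by over 3 SD, cut at about -0.22 in these data, passing the limit was not always enough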;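 note: slope of raw intensity against log time taken from 70 to 1610 s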)", "details": "recombinant KvBeta, 4-cyanobenzaldehyde reduction, at 10 µM, stronger effect = higher value"}, "[5]": {"biological_target": "Voltage-gated potassium channel subunit beta-2 (Rattus norvegicus) (UniProt P62483)", "test": "KvBeta positive modulators, primary screen, biochemical, NADPH fluorescence (AID 623;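 active = NADPH fluorescence slope more negative than the mean of all samples by about 3 SD, 99.7% confidence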;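 note: fluorescence intensity change per second fitted from 20 to 320 s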)", "details": "Recombinant KvBeta, NADPH fluorescence decrease slope, 10 min; at 10 µM; stronger effect = lower value"}, "[6]": {"biological_target": "Alpha-2C adrenergic receptor (Homo sapiens) (UniProt P18825)", "sequence (P18825 whole entry, looked up)": "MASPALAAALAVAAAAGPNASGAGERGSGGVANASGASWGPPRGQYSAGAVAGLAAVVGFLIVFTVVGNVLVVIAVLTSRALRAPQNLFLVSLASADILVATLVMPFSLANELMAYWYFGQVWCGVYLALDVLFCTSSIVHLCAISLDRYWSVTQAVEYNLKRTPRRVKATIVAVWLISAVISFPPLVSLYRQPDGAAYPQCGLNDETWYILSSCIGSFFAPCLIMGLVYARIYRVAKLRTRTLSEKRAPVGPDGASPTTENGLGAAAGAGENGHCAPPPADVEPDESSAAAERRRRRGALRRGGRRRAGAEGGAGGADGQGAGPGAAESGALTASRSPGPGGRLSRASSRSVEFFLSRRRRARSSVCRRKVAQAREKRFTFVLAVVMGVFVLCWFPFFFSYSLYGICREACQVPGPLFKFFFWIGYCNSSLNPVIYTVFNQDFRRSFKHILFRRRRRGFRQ", "test": "modulators of alpha2C/GIRK thallium flux, primary screen, cell-based, HEK293 alpha2C/GIRK1/2 (AID 624;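 active = fluorescence slope after compound addition differing from the mean of all screened samples at 99.7% confidence, in either direction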;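 note: slope of fluorescence ratio to pre-addition baseline per second over 15 to 24 s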)", "details": "thallium flux BTC fluorescence, at 10 µM, actives lie on both sides"}, "[7]": {"test": "inhibitors of Sendai virus-induced IRF3 signaling, primary screen, TLR/RLR signaling modifier project, cell-based, Sendai virus stimulus, luciferase, 10K MLSCN set (AID 602276;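 active = inhibition at or above 50% at 10 µM; inactive = inhibition below 50%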;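 note: firefly luciferase from ISG56 promoter only with Renilla not read in this screen; 0% = Sendai virus plus DMSO and 100% = medium plus DMSO without virus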)", "details": "HEK293 RL24 IRF3 luciferase reporter, at 10 µM, stronger effect = higher value"}, "[8]": {"test": "inhibitors of poly I:C-induced TLR3 signaling, primary screen, cell-based, poly I:C stimulus, luciferase, 10K MLSCN set (AID 602277)", "details": "HEK293-TLR3 RL24 IRF3 luciferase reporter, at 10 µM, stronger effect = higher value"}}, "note": "The source made the active and inactive calls.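 Rule for the calls, unless noted: active = inhibition of the reporter signal at or above 50%; inactive = inhibition below 50%.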"}
{"smiles": "CCCSc1nc2c(cnn2-c2ccc(C)cc2)c(=O)[nH]1", "values": [{"measurement": "cell count", "setting": "[1]", "result": 671}, {"measurement": "inhibition", "setting": "[1]", "result": "-5.8% (inactive)"}, {"measurement": "inhibition of aggregation", "setting": "[2]", "result": "-5.9% (inactive)"}, {"measurement": "nuclei count", "setting": "[2]", "result": 115, "unit": "%"}, {"measurement": "inhibition", "setting": "[3]", "result": "-17.4% (inactive)"}, {"measurement": "nuclei count", "setting": "[3]", "result": 113, "unit": "%"}, {"measurement": "fluorescence slope", "setting": "[4]", "result": "-0.545 (inactive)"}, {"measurement": "NADPH fluorescence slope", "setting": "[5]", "result": "-5.2e-06 (inactive)"}, {"measurement": "slope", "setting": "[6]", "result": "0.0075 (inactive)"}, {"measurement": "inhibition", "setting": "[7]", "result": "-9.65% (inactive)"}, {"measurement": "inhibition", "setting": "[8]", "result": "10.6% (inactive)"}]}
{"smiles": "CC(=O)c1c(C)[nH]c(C(=O)N2CCN(C(=O)c3ccco3)CC2)c1C", "values": [{"measurement": "cell count", "setting": "[1]", "result": 233}, {"measurement": "inhibition", "setting": "[1]", "result": "-19.9% (inactive)"}, {"measurement": "inhibition of aggregation", "setting": "[2]", "result": "9.5% (inactive)"}, {"measurement": "nuclei count", "setting": "[2]", "result": 94.7, "unit": "%"}, {"measurement": "inhibition", "setting": "[3]", "result": "-98.1% (inactive)"}, {"measurement": "nuclei count", "setting": "[3]", "result": 120, "unit": "%"}, {"measurement": "fluorescence slope", "setting": "[4]", "result": "-0.537 (inactive)"}, {"measurement": "NADPH fluorescence slope", "setting": "[5]", "result": "9e-06 (inactive)"}, {"measurement": "slope", "setting": "[6]", "result": "0.00697 (inactive)"}, {"measurement": "inhibition", "setting": "[7]", "result": "-22.5% (inactive)"}, {"measurement": "inhibition", "setting": "[8]", "result": "10.9% (inactive)"}]}
{"smiles": "O=S(=O)(NCC1CCCO1)c1ccc2c(c1)OCCO2", "note": "(stereo not given)", "values": [{"measurement": "cell count", "setting": "[1]", "result": 311}, {"measurement": "inhibition", "setting": "[1]", "result": "-5.5% (inactive)"}, {"measurement": "inhibition of aggregation", "setting": "[2]", "result": "-1% (inactive)"}, {"measurement": "nuclei count", "setting": "[2]", "result": 122, "unit": "%"}, {"measurement": "inhibition", "setting": "[3]", "result": "-67.1% (inactive)"}, {"measurement": "nuclei count", "setting": "[3]", "result": 120, "unit": "%"}, {"measurement": "fluorescence slope", "setting": "[4]", "result": "-0.469 (inactive)"}, {"measurement": "NADPH fluorescence slope", "setting": "[5]", "result": "-9.9e-06 (inactive)"}, {"measurement": "slope", "setting": "[6]", "result": "0.00518 (inactive)"}, {"measurement": "inhibition", "setting": "[7]", "result": "6.84% (inactive)"}, {"measurement": "inhibition", "setting": "[8]", "result": "7.25% (inactive)"}]}
{"smiles": "CCOc1cc(CN2CCN(C(=O)c3ccco3)CC2)ccc1OC", "values": [{"measurement": "cell count", "setting": "[1]", "result": 403}, {"measurement": "inhibition", "setting": "[1]", "result": "-3% (inactive)"}, {"measurement": "inhibition of aggregation", "setting": "[2]", "result": "8.5% (inactive)"}, {"measurement": "nuclei count", "setting": "[2]", "result": 88.9, "unit": "%"}, {"measurement": "inhibition", "setting": "[3]", "result": "44.9% (inactive)"}, {"measurement": "nuclei count", "setting": "[3]", "result": 104, "unit": "%"}, {"measurement": "fluorescence slope", "setting": "[4]", "result": "-0.33 (inactive)"}, {"measurement": "NADPH fluorescence slope", "setting": "[5]", "result": "-1.5e-05 (inactive)"}, {"measurement": "slope", "setting": "[6]", "result": "0.00559 (inactive)"}, {"measurement": "inhibition", "setting": "[7]", "result": "11.7% (inactive)"}, {"measurement": "inhibition", "setting": "[8]", "result": "21.2% (inactive)"}]}
{"smiles": "COc1cc2c(cc1OC)C(C)N(C(=O)c1cc3n(n1)C(C(F)(F)F)CC(c1ccco1)N3)CC2", "note": "(stereo not given)", "values": [{"measurement": "cell count", "setting": "[1]", "result": 591}, {"measurement": "inhibition", "setting": "[1]", "result": "9.6% (inactive)"}, {"measurement": "inhibition of aggregation", "setting": "[2]", "result": "-0.8% (inactive)"}, {"measurement": "nuclei count", "setting": "[2]", "result": 97.6, "unit": "%"}, {"measurement": "inhibition", "setting": "[3]", "result": "-22% (inactive)"}, {"measurement": "nuclei count", "setting": "[3]", "result": 96.6, "unit": "%"}, {"measurement": "fluorescence slope", "setting": "[4]", "result": "-0.613 (inactive)"}, {"measurement": "NADPH fluorescence slope", "setting": "[5]", "result": "1.3e-05 (inactive)"}, {"measurement": "slope", "setting": "[6]", "result": "0.00369 (inactive)"}, {"measurement": "inhibition", "setting": "[7]", "result": "25.6% (inactive)"}, {"measurement": "inhibition", "setting": "[8]", "result": "19.1% (inactive)"}]}
{"smiles": "CC(=O)SCCC(=O)Nc1ccccc1", "values": [{"measurement": "cell count", "setting": "[1]", "result": 646}, {"measurement": "inhibition", "setting": "[1]", "result": "-1.4% (inactive)"}, {"measurement": "inhibition of aggregation", "setting": "[2]", "result": "-12.1% (inactive)"}, {"measurement": "nuclei count", "setting": "[2]", "result": 122, "unit": "%"}, {"measurement": "inhibition", "setting": "[3]", "result": "-61.7% (inactive)"}, {"measurement": "nuclei count", "setting": "[3]", "result": 108, "unit": "%"}, {"measurement": "fluorescence slope", "setting": "[4]", "result": "-0.498 (inactive)"}, {"measurement": "NADPH fluorescence slope", "setting": "[5]", "result": "3.1e-06 (inactive)"}, {"measurement": "slope", "setting": "[6]", "result": "0.00709 (inactive)"}, {"measurement": "inhibition", "setting": "[7]", "result": "20.3% (inactive)"}, {"measurement": "inhibition", "setting": "[8]", "result": "28.9% (inactive)"}]}
{"smiles": "NC(=O)COC(=O)CNC(=O)c1ccc(Cl)cc1", "values": [{"measurement": "cell count", "setting": "[1]", "result": 450}, {"measurement": "inhibition", "setting": "[1]", "result": "11.7% (inactive)"}, {"measurement": "inhibition of aggregation", "setting": "[2]", "result": "4.1% (inactive)"}, {"measurement": "nuclei count", "setting": "[2]", "result": 106, "unit": "%"}, {"measurement": "inhibition", "setting": "[3]", "result": "20.5% (inactive)"}, {"measurement": "nuclei count", "setting": "[3]", "result": 111, "unit": "%"}, {"measurement": "fluorescence slope", "setting": "[4]", "result": "-0.521 (inactive)"}, {"measurement": "NADPH fluorescence slope", "setting": "[5]", "result": "-1.3e-05 (inactive)"}, {"measurement": "slope", "setting": "[6]", "result": "0.00666 (inactive)"}, {"measurement": "inhibition", "setting": "[7]", "result": "18.5% (inactive)"}, {"measurement": "inhibition", "setting": "[8]", "result": "17.3% (inactive)"}]}
{"smiles": "CC1(C)OC(=O)C(=CNc2ccccc2F)C(=O)O1", "values": [{"measurement": "cell count", "setting": "[1]", "result": 604}, {"measurement": "inhibition", "setting": "[1]", "result": "-9.5% (inactive)"}, {"measurement": "inhibition of aggregation", "setting": "[2]", "result": "29.9% (inactive)"}, {"measurement": "nuclei count", "setting": "[2]", "result": 95.6, "unit": "%"}, {"measurement": "inhibition", "setting": "[3]", "result": "22.8% (inactive)"}, {"measurement": "nuclei count", "setting": "[3]", "result": 96.8, "unit": "%"}, {"measurement": "fluorescence slope", "setting": "[4]", "result": "-0.606 (inactive)"}, {"measurement": "NADPH fluorescence slope", "setting": "[5]", "result": "-1.2e-05 (inactive)"}, {"measurement": "slope", "setting": "[6]", "result": "0.0057 (inactive)"}, {"measurement": "inhibition", "setting": "[7]", "result": "14.1% (inactive)"}, {"measurement": "inhibition", "setting": "[8]", "result": "28% (inactive)"}]}
{"smiles": "Cc1cc(C)nc(NC(=O)c2cnc3sccn3c2=O)n1", "values": [{"measurement": "cell count", "setting": "[1]", "result": 650}, {"measurement": "inhibition", "setting": "[1]", "result": "-14% (inactive)"}, {"measurement": "inhibition of aggregation", "setting": "[2]", "result": "18.2% (inactive)"}, {"measurement": "nuclei count", "setting": "[2]", "result": 84.7, "unit": "%"}, {"measurement": "inhibition", "setting": "[3]", "result": "-14.9% (inactive)"}, {"measurement": "nuclei count", "setting": "[3]", "result": 110, "unit": "%"}, {"measurement": "fluorescence slope", "setting": "[4]", "result": "-0.528 (inactive)"}, {"measurement": "NADPH fluorescence slope", "setting": "[5]", "result": "-3.1e-05 (inactive)"}, {"measurement": "slope", "setting": "[6]", "result": "0.00661 (inactive)"}, {"measurement": "inhibition", "setting": "[7]", "result": "17.6% (inactive)"}, {"measurement": "inhibition", "setting": "[8]", "result": "47.4% (inactive)"}]}
{"smiles": "CC(=O)Nc1ccc(S(=O)(=O)NCC(C)NS(=O)(=O)c2ccc(NC(C)=O)cc2)cc1", "note": "(stereo not given)", "values": [{"measurement": "cell count", "setting": "[1]", "result": 572}, {"measurement": "inhibition", "setting": "[1]", "result": "-9.7% (inactive)"}, {"measurement": "inhibition of aggregation", "setting": "[2]", "result": "18.1% (inactive)"}, {"measurement": "nuclei count", "setting": "[2]", "result": 76, "unit": "%"}, {"measurement": "inhibition", "setting": "[3]", "result": "-204% (inactive)"}, {"measurement": "nuclei count", "setting": "[3]", "result": 95.1, "unit": "%"}, {"measurement": "fluorescence slope", "setting": "[4]", "result": "-0.442 (inactive)"}, {"measurement": "NADPH fluorescence slope", "setting": "[5]", "result": "4.4e-05 (inactive)"}, {"measurement": "slope", "setting": "[6]", "result": "0.0079 (inactive)"}, {"measurement": "inhibition", "setting": "[7]", "result": "-11.9% (inactive)"}, {"measurement": "inhibition", "setting": "[8]", "result": "-13.4% (inactive)"}]}
